PNC inhibitor: High Content Assay for Compounds that inhibit the Assembly of the Perinucleolar Compartment. PC3M PTB-GFP, PNC prevalence imaging, 16 h; stronger effect = lower value. activity change (PNC), negative = inhibition, % at 10 µM. 140,000 compounds, 3.1% hits. AID 2417, 2010;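 active means readout at or below -70, meaning at least 70% loss of cells showing the perinucleolar compartment, a nuclear body marking cancer cells; inconclusive means readout between -30 and a set limit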;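 further: plate controls were DMSO wells for no effect and camptothecin positive control wells for full effect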
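Read-out is percentage of cells bearing a perinucleolar compartment, from automated 20x imaging of fixed, Hoechst-stained PC3M PTB-GFP cells. Cells were seeded 4 h, then exposed 16 h to compound (23 nl of library stock) in duplicate plates.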
HPGD block: qHTS Assay for Inhibitors of HPGD (15-Hydroxyprostaglandin Dehydrogenase) | purified HPGD, NADH fluorescence kinetic, PGE2 substrate | Potency, µM, inactives show at the top dose activity change, negative = inhibition, usual class: inhibitors | 150,000 compounds, 4.3% hits | AID 894, 2007 | 15-hydroxyprostaglandin dehydrogenase [NAD(+)] (Homo sapiens), P15428; further: potency means the concentration at half of the fitted maximal effect
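NADH formation kinetics: reaction with 30 uM PGE2 and 1 mM NAD+ (final), 20 nM enzyme, Tris-HCl pH 8 with Tween 20, after 15 min compound preincubation at room temperature. Fluorescence change, last versus first of five reads.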
ALDH1A1 inh: qHTS Assay for Inhibitors of Aldehyde Dehydrogenase 1 (ALDH1A1); Aldehyde dehydrogenase 1A1 (Homo sapiens), P00352; Purified ALDH1A1, NADH fluorescence, propionaldehyde substrate; Potency, µM (highest dose often 75.3 µM), inactives show at the top dose activity, negative = inhibition, actives largely listed as inhibitors; 220,000 compounds, 7.3% hits;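 further: potency means the concentration at half of the fitted maximal effect; plate controls were no enzyme wells and a reference inhibitor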
KDM4E inh: qHTS Assay for Inhibitors of Human Jumonji Domain Containing 2E (JMJD2E); Lysine-specific demethylase 4E (Homo sapiens), B2RXH2; JMJD2E catalytic domain, FDH-coupled NADH fluorescence (FDH is formaldehyde dehydrogenase); Potency, µM (highest dose often 57.1 µM), for inactives: at the highest dose activity change, negative = inhibition, hits mostly inhibitors; 230,000 compounds, 1.6% hits; AID 2147, 2009;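 further: potency means the concentration at half of the fitted maximal effect; 0% = wells with enzyme and -100% = buffer wells without enzyme; nearly all actives have a fitted effect of over 50% in size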
Target sequence (B2RXH2 1-337 limits assumed): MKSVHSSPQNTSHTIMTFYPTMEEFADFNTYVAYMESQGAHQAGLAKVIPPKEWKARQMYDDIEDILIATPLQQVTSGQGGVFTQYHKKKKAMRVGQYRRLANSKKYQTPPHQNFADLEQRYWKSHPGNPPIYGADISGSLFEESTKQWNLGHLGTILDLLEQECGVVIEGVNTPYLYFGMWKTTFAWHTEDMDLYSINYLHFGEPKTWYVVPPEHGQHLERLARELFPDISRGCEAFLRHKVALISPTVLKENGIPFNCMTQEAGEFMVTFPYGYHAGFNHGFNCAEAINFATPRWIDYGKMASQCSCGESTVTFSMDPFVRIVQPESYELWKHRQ
The depositor's hits bear a star; u = inconclusive; x = no result shown; ! = not confirmed by another sample; [ ] = another dose, or the depositor's remark. Only some compounds are listed: those with a hit (about 11% of all), similar ones and a draw of the others. Unless noted, the call rests on the fitted dose curve; in most records, active means well fitted inhibition curve with a large enough effect (not every such curve was filed as active); inconclusive means small, poorly fitted or top-dose-only effect, or another doubt; inactive means no such curve, though single readings can be large or run the other way. Unless noted, on the % scale 0 is the no-effect control and ±100 the full control effect.

SMILES | PNC inhibitor | HPGD block | ALDH1A1 inh | KDM4E inh
CCOC(=O)N1CCC(N2CCCC(CO)(Cc3cccc(OC)c3)C2)CC1 (stereo unspecified) | x | x | 7.2% | 4.8%
CN(C)c1ccc(C(CNC(=O)c2ccccc2Br)c2c[nH]c3ccccc23)cc1 (stereo unspecified) | -20.3 | -5.7% | 7.94µM* | -8.5%
Cc1cccc(OCC(=O)NCC(=O)N/N=C/c2c(C)[nH]c3ccccc23)c1 | x | x | x | -2.6%
Cn1c(Cn2c(=O)sc3ccccc32)nnc1SCc1ccccn1 | -4.7 | x | 2µM* | -1.1%
Cc1nnsc1C(=O)NNc1ccc(C(C)(C)C)cc1 | x | x | 31.6µM* | -3.4%
CN(C)[C@@H]1C(=O)C(C(N)=O)=C(O)[C@]2(O)C(=O)C3=C(O)c4c(O)ccc(Cl)c4[C@H](O)[C@H]3C[C@@H]12 | x | -6.4% | -2.5%[20.9 µM] | u
O=C(c1ccco1)N1CCN(c2nc3ccccc3n3nnnc23)CC1 | u | -28.3% | u | u
CCCNC(=O)c1cc(C)no1 | 37.1 | -5.7% | 9.4% | 5.4%
CN(C)C(=O)NC(NC(=S)Nc1ccccc1)C(Cl)(Cl)Cl (stereo unspecified) | x | x | 12.6µM* | -2.5%
CCc1ccc(S(=O)(=O)NC(=S)NC2CCCCC2)cc1 | x | x | 25.1µM* | -4.7%
O=C(OCc1ccccc1)[C@@H]1COC(c2ccc(Br)cc2)=N1 | x | -8.5% | 2.0% | x
Cc1ccc(C(=O)OCC(=O)Nc2ccc(N(C)C)cc2)cc1NC(=O)c1ccco1 | u | -17.3% | 11.9µM* | 3.9%
O=C(CSc1nc2c(c(C(F)(F)F)n1)CCc1ccccc1-2)NCc1ccccc1 | 8.3 | u | u | -0.1%
CCc1ccc(CN(C)C(=O)CCc2nnc(COc3ccccc3)o2)cc1 | x | x | 1.3% | 18.3%
CCc1ccc(C(=O)COC(=O)[C@@H](NC(N)=O)[C@@H](C)CC)cc1 | x | x | -5.2% | -2.9%
Cc1ccc(Oc2nccc(-c3ccc(Cl)cc3)n2)cc1 | -20.9 | -1.3% | -9.8% | 1.8%
COc1ccccc1OCCn1cc(/C=C(\C#N)C(=O)NCc2ccco2)c2ccccc21 | -2.1 | -6.0% | u | -2.6%
N#CC1(C#N)[C@@H](C(=O)C23CC4CC(CC(C4)C2)C3)C12CCOCC2 | -3.3 | -4.9% | 1.6% | 13.3%
Cc1ccc(C(=O)OCC(=O)Nc2cc(F)ccc2F)cc1NC(=O)c1ccco1 | 4.4 | -16.7% | -3.9% | 20.4%
CCc1ccc(NC(=O)CC2C(=O)N(c3cccc(C)c3)C(=O)N2C2CC2)cc1 (stereo unspecified) | x | x | 11.2µM* | 5.0%
O=C(NCc1ccco1)c1ccc(CNc2c(N3CCCCC3)c(=O)c2=O)cc1 | 34.5 | 14.1µM* | 8.5% | -2.3%
COc1ccc(NC(=O)c2oc3ccc(S(=O)(=O)N4CCC5(CC4)OCCO5)cc3c2C)cc1 | u | -26.2% | 22.4µM* | u
O=C(NC1CCCC1)C(c1ccncc1)N(Cc1cccs1)C(=O)c1csnn1 (stereo unspecified) | -16.8 | -18.2% | 3.55µM* | u
Cn1ccc(-c2ccccc2)n1 | x | x | 5.4% | 0.6%
CCOC(=O)CSc1nsc(SCC(=O)OCC)c1C#N | -100.0* | -24.1% | 6.7% | 6.3%
SMILES | PNC inhibitor | HPGD block | ALDH1A1 inh | KDM4E inh
Cc1ccc(OCC(=O)N(Cc2ccc(N(C)C)cc2)C2CCS(=O)(=O)C2)cc1C (stereo unspecified) | x | x | x | 1.5%
Cc1cc(OCC(=O)NC(C)c2ccccc2)ccc1[N+](=O)[O-] (stereo unspecified) | x | x | 25.1µM* | -2.2%
CCCCNC(=O)N1CCc2ccccc2C1 | -113.8* | -6.0% | 1.9% | -3.8%
O=C(c1cc(-c2cccs2)on1)N1CCCc2ccccc21 | -23.5 | -11.3% | 14.1µM* | -9.8%
N#Cc1c(SCC(N)=O)nsc1SCc1ccc(Cl)cc1 | -82.8* | -12.8% | -5.5% | 5.5%
O=C(O)Cc1ccc(C(=O)c2cccs2)s1 | 5.6 | 12.6µM* | 10µM* | 5.1%
Cc1ccc2c(C)nc(SC(C(=O)c3ccccc3)c3ccccc3)nc2c1 (stereo unspecified) | u | -8.7% | u | 0.1%
Cc1c(Cl)cccc1NC(=S)NCc1ccccc1Cl | 12.1 | 22.4µM* | 8.7% | 4.0%
OCCN1CCN(C(=S)c2ccc(Cl)cc2)CC1 | u | 15.8µM* | 15.8µM* | -1.2%
CN1CCN(c2ccccc2NC(=O)c2ccc(Br)o2)CC1 | u | -2.0% | -1.2% | 0.0%
C=C(C)Cn1c(SCC#N)nc2ccccc2c1=O | 9.0 | -15.3% | 10µM* | -9.9%

Screens as filed in PubChem BioAssay.
